From PubChem BioAssay (NCI) come the findings set out here.

Assay [1] is described as follows: NCI Yeast Anticancer Drug Screen. Data for the rad50 strain (AID 155).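 Also: 0% = growth of vehicle-only cultures of the same strain.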 As to conditions: S. cerevisiae rad50 strain growth inhibition, hits give high values. The method in brief: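 Genetically altered yeast (DNA repair pathway); compound treatment; growth inhibition vs vehicle ctrl.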
Assay [2] is described as follows: NCI Yeast Anticancer Drug Screen. Data for the mec2-1 strain (AID 157). As to conditions: S. cerevisiae mec2-1 strain, hits give high values. The method in brief:
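Growth inhibition is read against vehicle-treated controls after compound exposure of the mec2-1 yeast strain, which is defective in DNA damage repair or cell cycle control.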

Assay [3] is described as follows: NCI Yeast Anticancer Drug Screen. Data for the sgs1 mgt1 strain (AID 161).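 Also: 0% = growth of cultures given vehicle only.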 As to conditions: S. cerevisiae sgs1 mgt1 strain, hits give high values. The method in brief: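 Compounds are added to genetically altered yeast, and growth is compared with cultures given vehicle alone to give percent inhibition.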
A short description of assay [4]: NCI Yeast Anticancer Drug Screen. Data for the cln2 rad14 strain (AID 165).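 Also: 0% = growth equal to vehicle treated cultures.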 Particulars: S. cerevisiae cln2 rad14 strain, hits give high values. The method in brief: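 Growth inhibition, relative to vehicle-treated controls, is the read-out. The test organism is a yeast strain with defined genetic alterations, cln2 rad14.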
Assay [5] is described as follows: NCI Yeast Anticancer Drug Screen. Data for the bub3 strain (AID 167). Particulars: S. cerevisiae bub3 mutant strain, hits give high values. The method in brief: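 Yeast carrying a defined mutation is treated with each compound, and growth is compared with that of vehicle-exposed cells to give inhibition.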
Assay [6] can be described thus: NCI Yeast Anticancer Drug Screen. Data for the mlh1 rad18 strain (AID 175). Particulars: S. cerevisiae mlh1 rad18 strain growth inhibition, hits give high values. Put shortly: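 Cells of a genetically altered yeast strain, deficient in DNA damage repair, were treated with compound. Their growth was then compared with that of vehicle-treated cultures to give inhibition.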

The mark [7] stands for this setting: at 5.0 µM (retest, dose inferred, filed as 0.5).
Where [8] appears, read: at 50.0 µM (retest, dose inferred, filed as 5.0).

The structures appear in SMILES notation. About 79,000 compounds went through this panel and 15% of them were active in at least one assay; those are over-represented in the sample as a whole. A number with no mark means an inactive call. Calls of active or inactive are those of the source. Rule as the data show it: active = growth inhibition above about 70%; inactive = the rest.

In the case of `COc1cc2c(c(OC)c1OC)-c1ccc(SC)c(=O)cc1[C@@H](NC1OC(COC(C)=O)C(OC(C)=O)C(OC(C)=O)C1OC(C)=O)CC2` (some centres not stated), the growth inhibition in assay [1] (setting [7]) is 0%; in assay [1] (setting [8]) it was -3%; in assay [1] (at 50.0 µM), -1.6%; in assay [2] (setting [7]), -1%; in assay [2] (setting [8]) it was -3%; in assay [2] (at 50.0 µM), 2.55%. Also, the growth inhibition in assay [3] (setting [7]) was 1%; in assay [3] (setting [8]), 5%; in assay [3] (at 50.0 µM), 9.45%; in assay [4] (setting [7]), 3%; in assay [4] (setting [8]) it was -14%; in assay [4] (at 50.0 µM) it was 74.2% (active). For the same compound, the growth inhibition in assay [5] (setting [7]) is 0%; in assay [5] (setting [8]) it was -7%; in assay [5] (at 50.0 µM) it was 0.9%; in assay [6] (setting [7]) it was 0%; in assay [6] (setting [8]) it was -3%; in assay [6] (at 50.0 µM), 7.15%.

Turning to `CC(C)(CCBr)[N+](=O)[O-]`, the growth inhibition is -151% in assay [1] (setting [7]); -161% in assay [1] (setting [8]); 0.55% in assay [1] (at 50.0 µM); -47% in assay [2] (setting [7]); -54% in assay [2] (setting [8]); 16% in assay [2] (at 50.0 µM). In addition, the growth inhibition in assay [3] (setting [7]) is -61%; in assay [3] (setting [8]), -62%; in assay [3] (at 50.0 µM) it was 8.35%; in assay [4] (setting [7]), -52%; in assay [4] (setting [8]), -68%; in assay [4] (at 50.0 µM), 43.9%. Besides, the growth inhibition was -75% in assay [5] (setting [7]); -84% in assay [5] (setting [8]); 5.85% in assay [5] (at 50.0 µM); -225% in assay [6] (setting [7]); -127% in assay [6] (setting [8]); 0.35% in assay [6] (at 50.0 µM).

In the case of `O=C(Nc1ccccc1)c1cc(Cl)ccc1O`, the growth inhibition in assay [1] (setting [7]) is -12%; in assay [1] (setting [8]), 33%; in assay [1] (at 50.0 µM), 62.8%; in assay [2] (setting [7]), 3%; in assay [2] (setting [8]), 46%; in assay [2] (at 50.0 µM) it was 76% (active). Also, the growth inhibition in assay [3] (setting [7]) is 32%; in assay [3] (setting [8]) it was 61%; in assay [3] (at 50.0 µM), 71.8% (active); in assay [4] (setting [7]) it was 24%; in assay [4] (setting [8]) it was 33%; in assay [4] (at 50.0 µM) it was 58.5%. The growth inhibition in assay [5] (setting [7]) was 25%; in assay [5] (setting [8]), 49%; in assay [5] (at 50.0 µM) it was 74.7% (active); in assay [6] (setting [7]) it was 21%; in assay [6] (setting [8]), 74% (active); in assay [6] (at 50.0 µM), 84% (active).

Consider `Nc1ncnc2c1c(-c1ccccc1)cn2-c1ccc(Cl)cc1`, for which the growth inhibition in assay [1] (setting [7]) is 5%; in assay [1] (setting [8]), 26%; in assay [1] (at 50.0 µM) it was 22.2%; in assay [2] (setting [7]), 2%; in assay [2] (setting [8]), 10%; in assay [2] (at 50.0 µM) it was 15.5%. Also, the growth inhibition in assay [3] (setting [7]) is 16%; in assay [3] (setting [8]), 61%; in assay [3] (at 50.0 µM) it was 71.8% (active); in assay [4] (setting [7]) it was 0%; in assay [4] (setting [8]) it was 17%; in assay [4] (at 50.0 µM) it was 42.8%. Further, the growth inhibition is 8% in assay [5] (setting [7]); 5% in assay [5] (setting [8]); -17.4% in assay [5] (at 50.0 µM); 5% in assay [6] (setting [7]); 23% in assay [6] (setting [8]); 14.8% in assay [6] (at 50.0 µM).

On to `O=C1OC(c2ccccc2)CC1Cc1ccccc1` (configuration not stated), for which the growth inhibition in assay [1] (setting [7]) was -10%; in assay [1] (setting [8]) it was -15%; in assay [1] (at 50.0 µM), 1.7%; in assay [2] (setting [7]) it was -32%; in assay [2] (setting [8]) it was 3%; in assay [2] (at 50.0 µM) it was -0.25%. Also, the growth inhibition in assay [3] (setting [7]) was -2%; in assay [3] (setting [8]), 8%; in assay [3] (at 50.0 µM) it was -12.9%; in assay [4] (setting [7]) it was 9%; in assay [4] (setting [8]) it was -5%; in assay [4] (at 50.0 µM), -6.55%. Further, the growth inhibition was -2% in assay [5] (setting [7]); 6% in assay [5] (setting [8]); 29.1% in assay [5] (at 50.0 µM); -17% in assay [6] (setting [7]); -21% in assay [6] (setting [8]); -33.8% in assay [6] (at 50.0 µM).

For the compound `CNC(=O)c1ccc(OC)cc1C1(O)c2ccccc2CCc2ccccc21`, the growth inhibition in assay [1] (setting [7]) was 40%; in assay [1] (setting [8]) it was 64%; in assay [1] (at 50.0 µM), 58.6%; in assay [2] (setting [7]), 34%; in assay [2] (setting [8]) it was 49%; in assay [2] (at 50.0 µM) it was 45%. Further, the growth inhibition in assay [3] (setting [7]) is 36%; in assay [3] (setting [8]), 78% (active); in assay [3] (at 50.0 µM) it was 80.5% (active); in assay [4] (setting [7]), 27%; in assay [4] (setting [8]), 49%; in assay [4] (at 50.0 µM), 46.4%. Further, the growth inhibition in assay [5] (setting [7]) was 37%; in assay [5] (setting [8]) it was 87% (active); in assay [5] (at 50.0 µM) it was 58.8%; in assay [6] (setting [7]) it was 46%; in assay [6] (setting [8]) it was 76% (active); in assay [6] (at 50.0 µM), 58.8%.

Take `CN(C=O)c1ccc2c(c1)Cc1ccccc1-2`: the growth inhibition is 14% in assay [1] (setting [7]); 80% (active) in assay [1] (setting [8]); 47.7% in assay [1] (at 50.0 µM); 4% in assay [2] (setting [7]); 22% in assay [2] (setting [8]); 24.8% in assay [2] (at 50.0 µM). Further, the growth inhibition in assay [3] (setting [7]) was 27%; in assay [3] (setting [8]), 82% (active); in assay [3] (at 50.0 µM), 44.9%; in assay [4] (setting [7]), 2%; in assay [4] (setting [8]) it was 40%; in assay [4] (at 50.0 µM), 58.8%. The growth inhibition in assay [5] (setting [7]) was 15%; in assay [5] (setting [8]), 55%; in assay [5] (at 50.0 µM), 22.2%; in assay [6] (setting [7]) it was 13%; in assay [6] (setting [8]) it was 74% (active); in assay [6] (at 50.0 µM), 82% (active).

Take `Cc1ccc(/C=C2\CCCc3ccccc3C2=O)cc1`: the growth inhibition in assay [1] (setting [7]) was 0%; in assay [1] (setting [8]) it was 7%; in assay [1] (at 50.0 µM), 51.3%; in assay [2] (setting [7]), 7%; in assay [2] (setting [8]), 23%; in assay [2] (at 50.0 µM), 7.9%. Besides, the growth inhibition in assay [3] (setting [7]) was 8%; in assay [3] (setting [8]) it was 33%; in assay [3] (at 50.0 µM), 55.8%; in assay [4] (setting [7]), -11%; in assay [4] (setting [8]) it was -11%; in assay [4] (at 50.0 µM), 11.3%. The growth inhibition was 59% in assay [5] (setting [7]); 81% (active) in assay [5] (setting [8]); 72.3% (active) in assay [5] (at 50.0 µM); 7% in assay [6] (setting [7]); 23% in assay [6] (setting [8]); 55.1% in assay [6] (at 50.0 µM).

Consider `CCc1cc2c([nH]c3ccccc32)c(C)c1CCN(C)C`, for which the growth inhibition was -1% in assay [1] (setting [7]); 23% in assay [1] (setting [8]); 35.1% in assay [1] (at 50.0 µM); 4% in assay [2] (setting [7]); 23% in assay [2] (setting [8]); 3.65% in assay [2] (at 50.0 µM). In addition, the growth inhibition in assay [3] (setting [7]) is 3%; in assay [3] (setting [8]) it was 46%; in assay [3] (at 50.0 µM), 1.45%; in assay [4] (setting [7]), -11%; in assay [4] (setting [8]), 24%; in assay [4] (at 50.0 µM), -14.6%. In addition, the growth inhibition is -9% in assay [5] (setting [7]); -5% in assay [5] (setting [8]); 12.6% in assay [5] (at 50.0 µM); -5% in assay [6] (setting [7]); 43% in assay [6] (setting [8]); 69.8% in assay [6] (at 50.0 µM).
